# Screening results as filed in PubChem BioAssay.
# Compounds with a hit are over-represented: about 1.8% of the library has one in this group of screens.
# HDAC3 inhib = HDAC3 deacetylase inhibitors, primary screen, biochemical, fluorescence, cell-free homogeneous. inhibition, % at 8.3 µM. recombinant HDAC3, fluorogenic peptide/trypsin coupled. Histone deacetylase 3 (Homo sapiens), O15379. AID 2718, 2010. 320,000 tested, 0.15% active; in the data active means inhibition above about 26%, passing the limit was not always enough; inconclusive means no clear call, values can overlap the other calls
# GRK2 inh = compounds blocking aptamer binding on GRK2 – biochemical, human GRK2, bead flow cytometry, HTS, primary screen | inhibition of aptamer binding, % at 10 µM | 330,000 tested, 0.59% active | Beta-adrenergic receptor kinase 1 (Homo sapiens), P25098 | FAM-aptamer displacement from GRK2;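 active means inhibition of aptamer binding above 40%, roughly 3 SD of noise, on plates passing a quality check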;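 further: median bead fluorescence of bound FAM aptamer so fluorescent compounds give negative values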
# PKD1 kinase inh = inhibitors of human PKD1 kinase, biochemical, fluorescence polarization; inhibition, % (concentration not given with the values); Serine/threonine-protein kinase D1 (Homo sapiens), Q15139; PKD1 kinase fluorescence polarization assay; 200,000 tested, 0.056% active; AID 797, 2007
# DSG3 Ab inh = inhibitors of pemphigus antibody binding to DSG3, primary screen, biochemical, bead-based, flow cytometry, scFv-GFP; Desmoglein-3 (Homo sapiens), P32926; DSG3-coupled beads, scFv-anti-DSG3-GFP binding; active compounds read low; binding (percent of control), % at 10 µM; 310,000 tested, 0.48% active; AID 588358, 2011;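 active means binding more than 3 SD below its plate's average and above zero; inconclusive means below that plate limit but binding exactly zero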;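 further: hits lower antibody fragment binding to DSG3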
# VLA-4 inh = inhibition in human VLA-4 binding assay, primary screen, VLA-4 allosteric modulator project, MLPCN library, flow cytometry, VLA-4 expressing cells; 330,000 tested, 0.2% active; Integrin alpha-4 (Homo sapiens), P13612; inhibition, % (about 7 µM as worked out from the volumes in the protocol); ligand binding flow cytometry
# LANA-H2A inh = blockers of LANA interaction with H2A/H2B – biochemical, FP readout, HTS, primary screen; cell-free LANA-H2A/H2B peptide, fluorescence polarization; inhibition, % (no concentration beside the values); 320,000 tested, 0.6% active; AID 2629, 2010; in the data active means inhibition mostly above about 10%, no sharp cut-off; inactive means mostly below about 6.7%
# * = called active by the depositor; ? = inconclusive; · = no result given; + = active, no number. Unless noted, no stated cut-off is given here; in the data, active means inhibition above about 50%; inactive means the rest.
SMILES,HDAC3 inhib,GRK2 inh,PKD1 kinase inh,DSG3 Ab inh,VLA-4 inh,LANA-H2A inh
COCCCNC(=O)CNC(=S)N(Cc1ccc(F)cc1)C1CCCCC1,-2,0,-12,98,0,30*
CCSc1nnc(NC(=O)CSc2nnc(CNC(=O)c3ccccc3F)o2)s1,3,0,-7,54*,0,-3
Cn1c(=O)c(=O)n(C)c2cc(S(=O)(=O)N3CCCCCC3)ccc21,3,1,-6,95,-1,5
COC(=O)/C=C1/SC(=NC(=O)c2ccc(Cl)cc2)NC1=O,·,0,·,98,-8,-5
O=C(COC(=O)c1cc2c(s1)CCC2)Nc1ccc(F)cc1,-4,36,3,106,2,4
Cc1nc2nc(C)c(NS(=O)(=O)c3ccc(C4CCCCC4)cc3)c(=O)n2[nH]1,6,0,·,?,-3,-1
COc1cccc(C2CC(=O)N3CN(c4cccc(Cl)c4C)CSC3=C2C#N)c1OC (centres undefined),51*,5,1,103,-8,-1
COc1ccc(N2CCN(CCCNC(=O)C(=O)c3c(C)[nH]c4ccccc34)CC2)cc1,4,0,·,102,13,-2
N#CCCN1CCCc2cc(N=Nc3ccc(C(F)(F)F)cc3)ccc21,21,2,·,100,3,-8
O=C(Nc1nccs1)C1CCCCN1S(=O)(=O)c1ccccc1 (centres undefined),-2,0,·,87,2,-3
CC1(NC(=O)CC[N+](C)(C)CCO)CS(=O)(=O)CC1S(=O)(=O)[O-] (centres undefined),0,47*,-7,·,4,0
Cc1ccc(NC(=O)CCC(=O)c2ccccc2)cc1,·,·,·,71*,·,·
CC1(C)CN(c2ccsc2C(=O)O)C1=O,2,0,0,56*,-34,2
COc1ccc(OC)c(-c2cc(C(=O)NCc3ccc(Cl)cc3)no2)c1,-3,3,1,95,-8,1
NC(=O)SCC(=O)Nc1ccc(Cl)cc1,?,1,-8,101,5,0
Cc1cc(C)cc(NC(=O)CCCN2C(=O)C(c3ccccc3)Oc3cccnc32)c1 (centres undefined),3,0,·,129,6,14*
CCN(C(=O)Nc1ccccc1)c1ccccc1,-5,0,-1,100,-87,17*
CS(=O)(=O)c1ccc2nc(NC(=O)Nc3ccccc3F)sc2c1,-2,0,·,88*,7,6
COc1ccccc1NS(=O)(=O)c1ccc(C(=O)Nc2ncccc2O)cc1,79*,0,·,99,-7,1
Cc1ccc(NC(=O)c2cccnc2)cc1C,5,4,·,16*,27,-4
CCCN1CC=C2C(C#N)=C(N)C(C#N)(C#N)C(c3cccc(OC)c3OC)C2C1 (centres undefined),-2,0,1,127,-18,17*
CCOc1ccc(C(=O)Nc2ccc(N3CCN(C(C)=O)CC3)cc2)cc1[N+](=O)[O-],5,1,-5,107,-6,18*
O=C(OCCN1C(=O)c2cccc3c(N4CCOCC4)ccc(c23)C1=O)c1ccc(Cl)cc1,-10,0,-7,·,-20,12*
CC(C)C(=O)Nc1nnc(CCN2CCOCC2)s1,-3,6,-1,103,-1,18*
COc1cc(C(=O)N(c2ccc(C)c(C)c2)C2C=CS(=O)(=O)C2)cc(OC)c1OC (centres undefined),-1,2,-6,108,8,0
SMILES,HDAC3 inhib,GRK2 inh,PKD1 kinase inh,DSG3 Ab inh,VLA-4 inh,LANA-H2A inh
COc1ccc(NC(=O)CCS(=O)(=O)c2ccccc2)c(OC)c1,2,2,18,91,14,7
CCn1c(SCC(=O)NC(=O)c2ccccc2OC)nc2ccccc21,4,1,·,112,-2,0
O=S(=O)(NC1CCCCC1Sc1ncccn1)c1ccccc1 (centres undefined),0,0,-5,98,14,13*
CC(OCCN1CCCC1)(c1ccc(F)cc1)c1ccc(F)cc1,5,0,9,99,10,-4
CC1(C)c2[nH]c3ccccc3c2C[C@@H]2C(=O)N(Cc3ccco3)C(=O)N21,8,0,·,92,-7,-2
O=C(N/N=C\c1c[nH]c2ccccc12)c1ccc(O)cc1,4,0,·,93,-1,74*
O=C(N/N=C/c1ccc(Br)s1)c1ccccc1[N+](=O)[O-],7,0,7,?,-5,4
Cc1ccc(C(=O)NC(=C(Cl)Cl)S(=O)(=O)c2ccccc2)cc1,-9,0,2,100,2,14*
CCCCNCCOCCOc1ccc(C)cc1Br,-3,3,-3,107,2,6
CSCCC(NC(=O)c1ccccc1)C(=O)N1CC=C(c2ccccc2)CC1 (centres undefined),-1,6,·,107,-10,-2
c1ccc2c(c1)C1=NCCN1c1ccccc1-2,·,·,·,100,·,·
CCOc1ccc(-c2nc(N)ncc2Oc2ccccc2Br)c(O)c1,5,0,1,23*,-1,-1
COc1cc(C(=O)Nc2cccc(-c3nc4cc(C)ccc4o3)c2C)cc(OC)c1OC,-1,24,8,80*,9,1
CN(C)S(=O)(=O)c1cccc(NC(=O)Cc2ccc(Cl)cc2)c1,-7,0,-16,·,-2,-1
CC(C)NC(=S)NCc1cccnc1,-4,99*,5,99,9,-1
Cc1[nH]c2ccccc2c1/C=N/NC(=O)c1cccc(F)c1,9,1,-1,93,9,2
CCCCNC(=O)CCc1c(C)nc2nc(-c3cc(OC)cc(OC)c3)nn2c1C,5,0,4,-1.6*,5,2
Cc1ccc(OCc2ccc(C(=O)NCc3cccnc3)cc2)cc1C,0,1,-7,111,4,3
CCCSc1nc(N)c(C#N)c(-c2ccc(C)cc2)c1C#N,19,0,-6,·,16,3
CS(=O)(=O)c1ccccc1C(=O)NCCC(c1ccccc1)c1ccccc1,10,0,·,45*,-2,-10
O=C(NCCCn1ccnc1)/C(=C\c1cccnc1)NC(=O)c1ccco1,12,0,-7,101,7,-5
